Screens (PubChem)
Hits are enriched below; roughly 2.4% of the tested compounds scored in any of these assays.
NFkB SMM = NF-kappa-B p105 (human) binding | calls only | Small molecule microarray, anti-His fluorescence binding | AID 624139 | hit rate 1.3% among 17,000 | P19838;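 active = spot fluorescence over background significantly raised, with a chance value under 7% in all four replicate spots of the compound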;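 note: probe protein is his-tagged human p50 processed subunit at 1 µg/ml; raw spot fluorescence signals with no normalization applied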
mut p53 SMM = binds human mutant p53 on microarray; hit rate 0.4% among 17,000; small molecule microarray binding, anti-GST fluorescence; AID 624136; calls only;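 active = compounds whose four printed spots each glow above background more than chance allows, each with a p-value under 7%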
STAT3 binder = STAT3 (human) binding; Small molecule microarray, His-STAT3 binding, anti-His fluorescence; P40763; hit rate 0.2% among 17,000; calls only;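 active = compounds whose four printed spots each show fluorescence over background unusually high for their array block, chance value under 7%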
Myc binder = binds human c-Myc on microarray | small molecule microarray, His-c-Myc binding, anti-His fluorescence | hit rate 1.5% among 17,000 | P01106 | calls only;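 active = spot fluorescence over background with P-value below 7% in all four replicate spots, showing protein binding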;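 note: score is binary with 100 for all four spots passing and 0 otherwise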
Target sequence (P01106 whole entry, looked up): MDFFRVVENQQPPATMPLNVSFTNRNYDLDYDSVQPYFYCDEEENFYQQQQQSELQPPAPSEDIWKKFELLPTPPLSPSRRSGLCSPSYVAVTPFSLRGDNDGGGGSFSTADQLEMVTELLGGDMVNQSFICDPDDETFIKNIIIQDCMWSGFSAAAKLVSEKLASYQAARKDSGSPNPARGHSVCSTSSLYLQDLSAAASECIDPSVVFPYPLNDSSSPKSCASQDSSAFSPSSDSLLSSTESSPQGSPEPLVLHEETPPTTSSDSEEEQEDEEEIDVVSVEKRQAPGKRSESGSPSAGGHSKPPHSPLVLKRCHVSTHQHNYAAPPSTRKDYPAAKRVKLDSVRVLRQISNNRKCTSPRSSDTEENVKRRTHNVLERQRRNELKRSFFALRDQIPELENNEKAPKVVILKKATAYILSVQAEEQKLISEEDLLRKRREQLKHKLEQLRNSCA
An asterisk follows results filed as active.

`COc1ccc(-c2cc(=O)c3c(O)c(OC)c(O)c(OC)c3o2)cc1` gave NFkB SMM inactive, mut p53 SMM inactive, STAT3 binder inactive and Myc binder inactive.
For CC1OC(OC2C(OC(=O)C34CCC(C)(C)CC3C3=CCC5C6(C)CCC(OC7OC(CO)C(OC8OC(C(=O)O)C(OC9OCC(O)C(O)C9O)C(O)C8O)C(O)C7O)C(C)(CO)C6CCC5(C)C3(C)CC4)OC(COC3OCC(O)C(O)C3O)C(O)C2O)C(O)C(O)C1O (centres undefined) the results were NFkB SMM inactive, mut p53 SMM inactive, STAT3 binder inactive and Myc binder inactive.
For CCN1CCN(c2c(Cl)cccc2NC(=O)COc2ccc(OC)cc2)CC1 the results were NFkB SMM inactive, mut p53 SMM inactive, STAT3 binder inactive and Myc binder inactive.
`C[C@@H]1O[C@@H](O[C@H]2CC[C@@]3(C)C(CC[C@]4(C)C3CC=C3C5CC(C)(C)CC[C@]5(C(=O)O[C@@H]5O[C@H](CO)[C@@H](O)[C@H](O)[C@H]5O)CC[C@]34C(=O)O)C2(C)C)[C@H](O)[C@H](O)[C@H]1O` (some centres undefined) gave NFkB SMM inactive, mut p53 SMM inactive, STAT3 binder inactive and Myc binder inactive.
Screening COC(=O)[C@]1(Cc2ccccc2)N=C(c2ccc(OCCCO)cc2)O[C@@H]1c1ccccc1N=[N+]=[N-] returned NFkB SMM active, mut p53 SMM active, STAT3 binder inactive and Myc binder inactive.
`COC(=O)c1c(NC(=O)CN2C(=O)c3ccccc3S2(=O)=O)sc2c1CCCC2` gave NFkB SMM inactive, mut p53 SMM inactive, STAT3 binder inactive and Myc binder inactive.
CC1Oc2c3c(c4c(-c5ccccc5)cc(=O)oc4c2C(=O)C1C)OC(C)(C)C=C3 (centres undefined) was read as NFkB SMM active, mut p53 SMM inactive, STAT3 binder inactive and Myc binder inactive.
CC(C)C1CCC2(C)CCC(O)C(C)(O)C2C1OC(=O)/C=C/c1ccccc1 (centres undefined) was read as NFkB SMM inactive, mut p53 SMM inactive, STAT3 binder inactive and Myc binder inactive.
For C=CCOC(=O)C1=C[C@H](c2coc3ccccc3c2=O)C[C@H](OCc2ccc(CO)cc2)O1 the results were NFkB SMM inactive, mut p53 SMM inactive, STAT3 binder inactive and Myc binder active.
Screening Cc1cc(C)n(CC(O)Cn2ccc3ccccc32)n1 (centres undefined) returned NFkB SMM active, mut p53 SMM inactive, STAT3 binder inactive and Myc binder active.
`CCOc1ccccc1NC(=O)c1ccccc1N(C)S(=O)(=O)c1ccc(C)cc1` gave NFkB SMM inactive, mut p53 SMM inactive, STAT3 binder inactive and Myc binder inactive.
`O=C(CCc1ccc(O)cc1)CC(O)CCc1ccc(O)c(O)c1` (centres undefined) gave NFkB SMM inactive, mut p53 SMM inactive, STAT3 binder inactive and Myc binder inactive.
`C[C@@H]1O[C@@H](O[C@H]2[C@H](O[C@H]3CC[C@@]4(C)C(CC[C@]5(C)C4C=C[C@]46OC[C@@]7(CCC(C)(C)C[C@H]74)[C@@H](O)C[C@]65C)[C@]3(C)CO)O[C@H](CO)[C@@H](O)[C@@H]2O[C@@H]2O[C@H](CO)[C@@H](O[C@@H]3O[C@@H](C)[C@H](O)[C@@H](O)[C@H]3O)[C@H](O)[C@H]2O)[C@H](O)[C@H](O)[C@H]1O` (some centres undefined) gave NFkB SMM active, mut p53 SMM inactive, STAT3 binder inactive and Myc binder active.
`C[C@@H]1CCCCO[C@@H](CN(C)C(=O)Nc2ccc(C(F)(F)F)cc2)[C@H](C)CN([C@@H](C)CO)C(=O)c2cc(NS(C)(=O)=O)ccc2O1` gave NFkB SMM inactive, mut p53 SMM inactive, STAT3 binder inactive and Myc binder active.
For C[C@H]1CCCCO[C@@H](CN(C)C(=O)C2CCCCC2)[C@@H](C)CN([C@@H](C)CO)C(=O)c2cc(NC(=O)Nc3ccccc3)ccc2O1 the results were NFkB SMM active, mut p53 SMM inactive, STAT3 binder inactive and Myc binder active.
`CC(C)NC(=O)Nc1ccc2c(c1)C(=O)N([C@@H](C)CO)C[C@H](C)[C@@H](CN(C)Cc1ccccc1)OCCCC[C@H](C)O2` gave NFkB SMM active, mut p53 SMM inactive, STAT3 binder inactive and Myc binder active.
Screening CC(C)(Sc1ccc(CCN(CCCCC2CCCCC2)C(=O)NC2CCCCC2)cc1)C(=O)O returned NFkB SMM active, mut p53 SMM inactive, STAT3 binder inactive and Myc binder inactive.
For COc1ccc(C#Cc2ccc3c(c2)[C@]2(C(=O)N3)[C@H](C(=O)N3CCc4cc(OC)c(OC)cc4C3)[C@H]3C(=O)O[C@H](c4ccccc4)[C@H](c4ccccc4)N3[C@@H]2c2ccc(OCCO)cc2)cc1 the results were NFkB SMM active, mut p53 SMM inactive, STAT3 binder inactive and Myc binder inactive.
`C[C@H](CO)N1C[C@H](C)[C@H](CN(C)S(=O)(=O)c2ccccc2)OCCCC[C@H](C)Oc2ccc(N(C)C)cc2C1=O` gave NFkB SMM active, mut p53 SMM active, STAT3 binder inactive and Myc binder inactive.
For C[C@@H]1CN([C@@H](C)CO)C(=O)c2cc(NC(=O)NC3CCCCC3)ccc2O[C@H]1CN(C)C(=O)NC1CCCCC1 the results were NFkB SMM inactive, mut p53 SMM inactive, STAT3 binder inactive and Myc binder active.
Screening C[C@@H]1CCCCO[C@H](CN(C)C(=O)CCC(F)(F)F)[C@@H](C)CN([C@@H](C)CO)C(=O)c2cc(NC(=O)CCC(F)(F)F)ccc2O1 returned NFkB SMM inactive, mut p53 SMM inactive, STAT3 binder inactive and Myc binder inactive.
`O=C1N(Cc2ccccc2)Cc2ccccc2C[C@@]12N=C(c1ccc(OCCCO)cc1)O[C@H]2c1ccccc1` gave NFkB SMM active, mut p53 SMM active, STAT3 binder inactive and Myc binder inactive.
For CC(=O)Nc1cccc(NC(=O)c2cc(-c3ccccn3)nc3ccc(Cl)cc23)c1 the results were NFkB SMM inactive, mut p53 SMM inactive, STAT3 binder inactive and Myc binder inactive.
Screening CC(C)NC(=O)Nc1ccc2c(c1)C(=O)N([C@@H](C)CO)C[C@H](C)[C@H](CN(C)Cc1ccccc1)OCCCC[C@@H](C)O2 returned NFkB SMM inactive, mut p53 SMM inactive, STAT3 binder inactive and Myc binder inactive.
`COC(=O)C(CC#Cc1ccc2c(c1)[C@]1(C(=O)N2)[C@H](C(N)=O)[C@H]2C(=O)O[C@H](c3ccccc3)[C@H](c3ccccc3)N2[C@@H]1c1ccccc1OCCO)C(=O)OC` gave NFkB SMM inactive, mut p53 SMM active, STAT3 binder inactive and Myc binder inactive.
Cc1cc(-n2nc3ccccc3n2)c2oc(SCc3nnc(-c4ccccc4)o3)nc2c1 was read as NFkB SMM inactive, mut p53 SMM inactive, STAT3 binder inactive and Myc binder inactive.
CNC[C@H]1Oc2ccc(NS(=O)(=O)c3cn(C)cn3)cc2CC(=O)N([C@H](C)CO)C[C@@H]1C was read as NFkB SMM inactive, mut p53 SMM inactive, STAT3 binder inactive and Myc binder inactive.
COc1ccc(OC)c(S(=O)(=O)ON2C(=O)c3ccccc3C2=O)c1 was read as NFkB SMM inactive, mut p53 SMM inactive, STAT3 binder inactive and Myc binder active.
C[C@@H]1CN([C@@H](C)CO)C(=O)c2cc(NC(=O)Nc3ccc(F)cc3)ccc2O[C@@H](C)CCCCO[C@H]1CN(C)C(=O)c1ccccc1 was read as NFkB SMM inactive, mut p53 SMM inactive, STAT3 binder inactive and Myc binder inactive.
